Screening results as filed in PubChem BioAssay.
Compounds with a hit are over-represented: about 1.5% of the library has one in this group of screens.
CRFBP-R2 agonist: agonists of human CRF-binding protein/CRF-R2 receptor complex; hit rate 0.46% among 350,000; HEK293 CRF-R2/CRF-BP, calcium dye fluorescence (FLIPR); percent of saturating CRF peptide response; activation, % at 13.2 µM;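 active = activation of at least 50%, plus an integration ratio under a set limit after plate pattern correction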
CRFR2-BP antag: blocks CRF-induced signaling of the CRF-BP/CRF-R2 complex. HEK293 CRF-R2/CRF-BP, CRF-induced calcium fluorescence. inhibition, % at 11.8 µM. hit rate 0.59% among 350,000;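 active = inhibition of the ligand-induced calcium signal above about 50% at the single tested concentration, limit read from the data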
RTF Ca sens inh: cardiac RTF calcium desensitization. IANBD-labeled cardiac RTF, Ca2+ fluorescence. P19429+P45379. hit rate 0.12% among 340,000. inhibition, % at 7.15 µM;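 active = inhibition above the mean inhibition of all tested compounds plus 3 SD, cut at about 17% in these data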;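 also: assay run at fixed EC70 calcium of 1.6 mM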
cardiac RTF act: cardiac RTF calcium sensitization | P19429+P45379 | IANBD-labeled TnC RTF fluorescence at EC20 calcium; 0% EC20 calcium, 100% full calcium | activation, % at 7.2 µM | hit rate 0.24% among 340,000 | AID 493008;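 active = activation above the mean over all tested compounds plus 3 SD, cut at about 30% in these data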;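 also: rise in fluorescence read as greater calcium sensitivity of cardiac thin filaments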
IDE cell inh: inhibitors of human insulin-degrading enzyme in cells. hit rate 0.41% among 320,000. HEK cells, FAbetaB cleavage, fluorescence polarization. P14735. inhibition, % at 5.59 µM. AID 434962;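 active = percent inhibition above the average of all tested compounds plus 3 SD, set per screening campaign, cut at about 16% in these data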;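 also: IDE supplied by intact live HEK cells; FP after avidin binding of uncleaved biotin substrate so inhibition keeps polarization high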
Target sequence (P14735 whole entry, looked up): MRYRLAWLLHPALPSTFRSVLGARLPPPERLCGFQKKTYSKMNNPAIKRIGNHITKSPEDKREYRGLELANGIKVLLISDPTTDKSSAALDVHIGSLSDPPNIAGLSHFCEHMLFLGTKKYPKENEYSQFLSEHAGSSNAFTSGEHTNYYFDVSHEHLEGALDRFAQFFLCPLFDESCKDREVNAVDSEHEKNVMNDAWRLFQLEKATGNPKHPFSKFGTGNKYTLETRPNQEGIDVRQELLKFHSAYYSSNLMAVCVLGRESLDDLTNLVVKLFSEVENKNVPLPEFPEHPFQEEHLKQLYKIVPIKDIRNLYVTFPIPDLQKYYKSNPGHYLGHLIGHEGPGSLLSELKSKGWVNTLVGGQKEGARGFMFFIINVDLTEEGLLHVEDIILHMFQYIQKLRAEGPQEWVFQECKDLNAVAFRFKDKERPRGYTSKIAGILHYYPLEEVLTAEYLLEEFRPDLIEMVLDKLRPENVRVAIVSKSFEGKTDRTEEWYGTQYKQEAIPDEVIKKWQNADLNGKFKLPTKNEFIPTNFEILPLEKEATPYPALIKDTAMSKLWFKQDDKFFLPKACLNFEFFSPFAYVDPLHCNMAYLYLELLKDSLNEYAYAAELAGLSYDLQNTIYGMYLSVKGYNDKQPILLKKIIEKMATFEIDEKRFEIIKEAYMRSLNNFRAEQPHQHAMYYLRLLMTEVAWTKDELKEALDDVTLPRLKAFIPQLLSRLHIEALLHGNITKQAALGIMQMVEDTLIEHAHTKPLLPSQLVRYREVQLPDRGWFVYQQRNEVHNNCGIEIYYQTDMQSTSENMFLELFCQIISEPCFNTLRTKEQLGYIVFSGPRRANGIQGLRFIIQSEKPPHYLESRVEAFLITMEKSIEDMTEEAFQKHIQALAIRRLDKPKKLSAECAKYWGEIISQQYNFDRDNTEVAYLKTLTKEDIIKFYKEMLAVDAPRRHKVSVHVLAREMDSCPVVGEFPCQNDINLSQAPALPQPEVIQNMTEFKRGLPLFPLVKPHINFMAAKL
IDE act: activators of human insulin-degrading enzyme in cells | P14735 | HEK cells, FAbeta-B cleavage, fluorescence polarization; 0% vehicle, 100% cell-free pure enzyme wells | activation, % at 5.96 µM | hit rate 0.073% among 340,000 | AID 493087;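 active = activation above the mean of all tested compounds plus 3 SD, set per screening campaign, cut at about 17% in these data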
IDE cell inh cf: cellular human IDE inhibition, confirmation; shares compounds with IDE cell inh; HEK cells, FAbetaB cleavage, fluorescence polarization; inhibition, % at 5.59 µM; hit rate 51% among 1,200; AID 435028;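 active = mean inhibition across triplicate wells above the cutoff set by the earlier primary insulin-degrading enzyme screen, cut at about 16% in these data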
HEK cytotox: HEK cell cytotoxicity, counter-screen for IDE inhibitors | HEK293 cytotoxicity, ATP luminescence | inhibition, % at 5.59 µM | shares compounds with IDE cell inh | AID 449730 | hit rate 28% among 1,200; in the data active = inhibition above about 22%
FP fluor counter: fluorescence interference counter-screen for IDE inhibitors; shares compounds with IDE cell inh; FP counterscreen for fluorescent artifacts, IDE probe project; IC50, µM; 30 tested, under 10 active; call rule not given here
Hits are given with their value; - = inactive; . = no result shown.

SMILES	CRFBP-R2 agonist	CRFR2-BP antag	RTF Ca sens inh	cardiac RTF act	IDE cell inh	IDE act	IDE cell inh cf	HEK cytotox	others
Clc1ccc(-c2nnc3sc(-c4ccc(Br)o4)nn23)c(Cl)c1	-	-	-	-	-	-	.	.
COc1ccc(Cl)cc1NC(=O)CN1C(=O)CCS(=O)(=O)c2ccccc21	-	-	-	-	.	-	.	.
Cc1cccc(N2CCN(C(=O)CCNC(=O)Cn3ccc4ccccc4c3=O)CC2)c1C	-	-	-	-	17	-	-	-
O=C(O)CSCC(=O)N1CCN(c2ccnc3cc(Cl)ccc23)CC1	-	-	-	-	30	-	-	-
C[C@H]1CN([C@@H](C)CO)C(=O)CCCn2cc(nn2)CO[C@@H]1CN(C)C(=O)Nc1ccc(F)cc1	-	-	.	.	.	.	.	.
Cn1c(=O)n(C)c2cc(N3CCCCC3)c(NC(=O)c3ccccc3)cc21	-	-	-	-	-	-	.	.
Cc1ccc2c(C(=O)CNc3nncs3)c(C)[nH]c2c1	-	-	-	-	-	-	.	.
CCN1C(=O)[C@H]2[C@H]3[C@H](O)[C@H](O)C/C(=N\OC[C@@H](C)[C@H](OCc4ccccc4)C(C)C)[C@@H]3CC[C@H]2C1=O	.	.	.	.	-	.	.	.
C[C@@H]1CN([C@H](C)CO)C(=O)CCCn2nncc2CO[C@H]1CN(C)C(=O)Cc1ccccc1	-	-	.	.	.	.	.	.
CCCc1cc(C(=O)N2CCN(c3ccc(C(F)(F)F)cn3)CC2)sc1C	-	-	-	-	16	-	-	-
CCN1C(=O)[C@H]2[C@@H](c3ccc(C(F)(F)F)cc3)N[C@]3(CCCN(Cc4ccc(F)cc4)C3=O)[C@H]2C1=O	-	-	.	.	.	.	.	.
CCN(CC)c1ccc(/C=C(\C#N)C(=O)NCc2ccco2)cc1	.	.	.	.	90	.	52	-
CN(C)c1ccc(/C=C/c2nc3ccccc3c(=O)n2-c2ccc(C(=O)O)cc2)cc1	-	-	-	538	131	-	134	-
N#C/C(=C\c1ccc(OCCN2CCOCC2)cc1)C(=O)Nc1ccccc1	-	-	-	-	-	-	.	.
Cc1nc(-c2cccnc2)sc1C(=O)Nc1cccc(C(F)(F)F)c1	-	-	-	-	-	-	.	.	FP fluor counter=-
O=C(CCNC(=O)c1ccc([N+](=O)[O-])cc1)Nc1cccc(S(=O)(=O)N2CCCCCC2)c1	-	-	-	-	-	-	.	.
CC(=O)c1sc(N/N=C\c2ccccc2O)nc1C	-	-	-	-	31	-	48	-
Cc1c(C)c2c(OCC(=O)NCc3ccncc3)cc3c(c2oc1=O)CCC(C)(C)O3	-	-	-	-	-	-	.	.
CN(C)c1ccc(/C=C(\C#N)C(=O)NCc2ccco2)cc1	.	.	.	.	22	.	-	-
CC(C)Cc1cc(C(=O)Nc2cccnc2)no1	-	-	-	-	-	-	.	.
COc1ccc(-c2nc(C(=O)Nc3cccc(C(F)(F)F)c3)cs2)cc1	.	.	.	.	.	.	.	.	FP fluor counter=-
O=C(c1ccc(F)cc1)N1CCN(c2cc(N3CCCCC3)c(F)cc2[N+](=O)[O-])CC1	-	-	-	-	-	-	.	.
O=c1cc(CN2CCc3ccccc32)nc2sccn12	-	-	-	-	-	-	.	.
Cc1ccc(CN(C)c2ccc(S(=O)(=O)N3CCCC3)cn2)cc1	-	-	-	-	-	-	.	.
CC(=O)c1cccc(OCC(=O)N2CCN(c3ccc(C(F)(F)F)cn3)CC2)c1	-	-	-	-	22	-	19	-
SMILES	CRFBP-R2 agonist	CRFR2-BP antag	RTF Ca sens inh	cardiac RTF act	IDE cell inh	IDE act	IDE cell inh cf	HEK cytotox	others
CC(OC(=O)/C(C#N)=C/c1ccc(N(C)C)cc1)C(=O)N(C)c1ccccc1 (stereo unspecified)	.	.	-	30	16	-	31	-
N#C/C(=C\c1ccc(Sc2ccccc2)o1)c1nc2ccccc2[nH]1	-	-	-	-	21	-	-	-
NC(=O)C1CCN(C(=O)/C=C/c2ccccc2[N+](=O)[O-])CC1	-	-	-	-	-	-	.	.
CCc1sc(C(=O)NC2CCN(C)CC2)cc1Br	-	-	-	-	-	-	.	.
CC(=O)NC(c1cccs1)c1cc(Cl)c2ccccc2c1O (stereo unspecified)	-	-	-	-	19	-	-	-
COc1ccc(CN2CCN(C(=O)c3ccc(-c4ccccc4)cc3)CC2)c(OC)c1OC	-	-	-	-	-	-	.	.
Cc1c(NC(=O)c2ccc(S(=O)(=O)Nc3ccccc3F)cc2)c(=O)n(-c2ccccc2)n1C	-	-	-	-	-	-	.	.
Cc1cc2nc(/C(C#N)=C\c3ccc(-c4ccccc4C(=O)O)o3)[nH]c2cc1C	100	-	-	52	31	-	134	-
COc1ccc(C2CC(c3cccs3)=NN2c2ccc(C=O)cc2)cc1 (stereo unspecified)	109	-	.	.	30	.	19	-
C=CCN([C@@H](CC(C)C)C(=O)OC)S(=O)(=O)N(CC=C)[C@@H](CC(C)C)C(=O)OC	-	-	-	-	-	-	.	.
O=Cc1ccc(-c2ccccc2C(=O)O)o1	-	-	-	-	-	-	.	.
O=C(Nc1cccc(C(F)(F)F)c1)c1csc(-c2ccncc2)n1	-	-	-	-	50	-	29	-	FP fluor counter=-
O=C(c1ccc(Cl)c(S(=O)(=O)N2CCc3ccccc3C2)c1)N1CCN(c2ccccc2)CC1	-	-	-	-	-	-	.	.
CCCC[n+]1c(C)sc2cc(OC)ccc21	-	-	-	-	18	-	-	-
O=C(Nc1cccc(C(F)(F)F)c1)Nn1cnnc1	-	-	-	-	.	-	.	.
CC1=NOC(=O)/C1=C/c1ccc(-c2ccc(Cl)cc2)o1	.	.	-	-	-	-	.	.
Cc1ccc[n+](C(C)C(=O)c2ccc(Cl)cc2)c1 (stereo unspecified)	-	-	-	-	-	-	.	.
Cn1c(O)c(/C=C2\C=Nc3ccccc32)sc1=Nc1ccc(C(=O)O)cc1	-	-	-	-	-	-	.	.
COc1ccc(C(=O)N2CCN(C(=O)C3COc4ccccc4O3)CC2)cc1OC (stereo unspecified)	-	-	-	-	17	-	16	-	FP fluor counter=-
O=C(Nc1ccc2ccccc2c1)c1ccc2[nH]c(=O)c(=O)[nH]c2c1	-	-	-	-	20	-	-	-
CC(=O)Nc1sc2c(c1-c1nc3ccccc3s1)CN(C(C)C)CC2	94	-	-	-	30	-	-	95
CCc1nnc(NC(=O)CSc2nc3c(c(=O)n2C)SC(C)C3)s1 (stereo unspecified)	-	-	-	-	17	-	-	-
O=C(O)c1ccc(-c2ccc(/C=N/Nc3ccc([N+](=O)[O-])cc3)o2)cc1	155	-	-	-	21	-	41	-
CSc1nnc(C)c(/C=C/Nc2ccc(F)cc2F)n1	-	-	-	-	-	-	.	.
